# Values joined by “and” are separate entries in the source; they are usually repeats but may differ in a detail not shown here. Equal entries are not always repeated. Screen size: about 16,000 compounds; about 5,800 (36%) were called active. Not shown: some 23% with an inconclusive outcome. The list shows a part of the results. Values without a mark were called inactive. The call rests on the fitted dose curve; in most records, active means well fitted curve in the direction sought with a large enough effect; inconclusive means small, poorly fitted or top-dose-only effect, or effect the other way; inactive means no such curve, though single readings can be large or run the other way.
# Target: Cytochrome P450 2C19 (Homo sapiens) (UniProt P33261)
# Sequence (P33261 whole entry, looked up): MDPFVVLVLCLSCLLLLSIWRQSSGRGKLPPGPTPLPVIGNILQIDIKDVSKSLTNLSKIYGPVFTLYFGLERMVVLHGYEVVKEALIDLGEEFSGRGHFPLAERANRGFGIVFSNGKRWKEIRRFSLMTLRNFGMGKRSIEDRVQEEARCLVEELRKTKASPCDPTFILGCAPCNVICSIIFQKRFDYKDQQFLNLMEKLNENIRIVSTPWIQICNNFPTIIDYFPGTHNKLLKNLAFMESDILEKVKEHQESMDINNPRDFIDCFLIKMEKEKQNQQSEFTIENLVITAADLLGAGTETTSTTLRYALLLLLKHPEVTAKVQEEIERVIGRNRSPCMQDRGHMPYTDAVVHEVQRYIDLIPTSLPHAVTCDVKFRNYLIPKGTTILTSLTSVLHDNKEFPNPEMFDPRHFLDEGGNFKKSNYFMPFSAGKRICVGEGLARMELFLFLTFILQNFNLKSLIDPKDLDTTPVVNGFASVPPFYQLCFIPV
# Test: Cytochrome panel assay with activity outcomes
# Conditions: recombinant CYP, pro-luciferin dealkylation, luminescence, p450-cyp2c19; series mostly up to 57.1 µM
# On the % scale 0 is the no-effect control and ±100 the full control effect.
SMILES,AC50,"activity, negative = inhibition"
NS(=O)(=O)c1ccc(N=Nc2cc3ccccc3c(C(=O)O)c2O)cc1,–,-28.9% [at 11.4 µM]
CSc1nsc(SC)c1C(=O)Nc1ccc(C)cc1,8.91 µM (active),–
Cc1ccc(-c2noc(-c3cc4ccccc4oc3=O)n2)cc1,inactive,–
O=[N+]([O-])c1ccc2c(c1)S(=O)c1ccccc1-2 (configuration not stated),–,14.6% [at 11.4 µM]
CC1Cc2ccccc2N1C(=O)CSc1nnnn1C(C)C (configuration not stated),4.47 µM (active),–
COc1ccc(N2CCN(C(=S)Nc3cccc(C)c3)CC2)cc1,inactive,–
O=C1Nc2ccccc2C1=Nc1ccc(S(=O)(=O)Nc2nccs2)cc1,–,21.4% [at 11.4 µM]
COc1cc(-c2nnc(SCC3(c4ccccc4)OCCO3)o2)cc(OC)c1OC,1.12 µM (active),–
COc1ccc(NC(=O)N2CC[C@@]3(CCCN(C(=O)c4cnccn4)C3)C2)cc1,inactive,–
CSc1ccc(Cl)c(C(=O)NCCOc2cc(C)ccc2C(C)C)c1,5.01 µM (active),–
N#CCCn1c(=O)c(-c2ccc(Cl)cc2)nc2cnc(Oc3cccc(Cl)c3)nc21,inactive,–
O=C1CC(c2ccccc2)Cc2nc(N3CCc4ccccc4C3)ncc21 (configuration not stated),3.98 µM (active),–
Cc1nnc(N(C)C(=O)c2ccccn2)s1,inactive,–
CC(C)(C)NC[C@H](O)c1cc(O)cc(O)c1,inactive,–
COc1ccc(-c2noc(C3CCCN(C(=O)c4ccccc4OC)C3)n2)cc1OC (configuration not stated),11.2 µM (active),–
COc1ccc2c(=O)c(-c3ccccc3C)c(C)oc2c1,20 µM (active),–
NCCSSCCN,inactive,–
CN(CC(=O)Nc1cccc2c1CCCC2)S(=O)(=O)c1ccc(Br)cc1,5.01 µM (active),–
CC(C)C(=O)C(C)(C)CCc1ccccn1,–,-41.1% [at 11.4 µM]
Cn1sc(NC(=O)c2ccccc2Cl)nc1=O,14.1 µM (active),–
COc1ccc(CNc2ccnc(-c3cccnc3)n2)c(OC)c1,2 µM (active),–
C[C@@](Cc1ccc(O)c(O)c1)(NN)C(=O)O,inactive,–

SMILES,AC50,"activity, negative = inhibition"
O=c1ccc(-c2ccccc2)n[nH]1,–,13.5% [at 11.4 µM]
CC(=O)c1cc(C#N)c(Oc2cccc(C(F)(F)F)c2)nc1C,11.2 µM (active),–
CCOC(=O)c1cc(-c2ccccc2)sc1NC(=O)c1ccc(OC)cc1,7.94 µM (active),–
CCCn1nc(C(=O)NCC(C)(C)N2CCOCC2)c2ccccc2c1=O,17.8 µM (active),–
O=C(O)c1ccccc1C(=O)Nc1ccc(S(=O)(=O)Nc2nccs2)cc1,inactive,–
CO[C@H]1COC(=O)[C@@H](Cc2ccccc2)NC(=O)[C@@H](C)COC(=O)C/C=C\[C@@H]1C,–,-5.86% [at 11.4 µM]
CCCCSc1nc(C)cc(C)c1S(=O)(=O)c1ccccc1C,0.562 µM (active),–
Cn1cc(/C=N/n2cnc3scc(-c4ccccc4)c3c2=O)c2ccccc21,8.91 µM (active),–
Cc1ccc(OCC(=O)NC2=NCCS2)cc1,17.8 µM (active),–
CO[C@@H]1COC(=O)C/C=C\[C@H](C)[C@@H](NS(=O)(=O)c2ccc(C)cc2)COC(=O)C/C=C\[C@@H]1C,–,-12.5% [at 11.4 µM] and -34.1% [at 11.4 µM]
CC(C)Cn1c(SCC(=O)c2c(N)n(C)c(=O)n(C)c2=O)nc2ccccc21,7.94 µM (active),–
COCCn1c(=O)cnc2cnc(Oc3ccc(OC)cc3)nc21,inactive,–
O=C1c2ccccc2C(=O)N1C[C@]1(C(=O)O)NCCS1(=O)=O,–,-9.77% [at 11.4 µM]
OCCNc1ncnc2c1ncn2[C@@H]1O[C@@H](CO)[C@H](O)[C@@H]1O,–,32.5% [at 11.4 µM]
C=C(C)C1CC=C(C)/C(=N/NC(=O)c2ccc(NC(=O)c3cccc(C)c3)cc2)C1 (configuration not stated),1.41 µM (active),–
CCOC(=O)CC(NC(=O)c1ccco1)c1ccc(OC)cc1 (configuration not stated),14.1 µM (active),–
O=C(Nc1ccc(S(=O)(=O)N2CCCC2)cc1)c1ccc(CN2CCOCC2)cc1,inactive,–
Clc1ccccc1-c1nc(-c2ccccc2)n[nH]1,17.8 µM (active),–
CCCCc1ccc2nc(NC(=O)OC)[nH]c2c1,inactive,–
C=C(C)CN(CC#N)CC(=C)C,–,27.9% [at 11.4 µM]
C[C@@H](NCc1cc(Br)cc2[nH]c(=O)c(=O)[nH]c12)P(=O)(O)O,inactive,–
N#Cc1c2c(c(-n3cnc4ccccc43)n3c1nc1ccccc13)CCC2,inactive,–

SMILES,AC50,"activity, negative = inhibition"
C[C@@H]1O[C@H](O[C@@H]2[C@H](C)O[C@H](O[C@@H]3[C@H](C)O[C@H](O[C@H]4CC[C@]5(C)[C@@H](CC[C@@H]6[C@H]5C[C@@H](O)[C@]5(C)[C@@H](C7=CC(=O)OC7)CC[C@]65O)C4)C[C@@H]3O)C[C@@H]2O)C[C@H](O)[C@@H]1O,inactive,–
Cc1ccc(CSc2nnc3c(n2)OC2(Nc4ccccc4-3)C(=O)Nc3ccc(F)cc32)cc1 (configuration not stated),10 µM (active),–
CCN1C(=O)[C@H]2[C@H]3[C@H](O)[C@H](O)C/C(=N/O[C@@H]4O[C@@H](COC(C)=O)[C@@H](OC(C)=O)[C@@H](OC(C)=O)[C@H]4OC(C)=O)[C@@H]3CC[C@@H]2C1=O,–,13.6% [at 11.4 µM]
CCO/C([O-])=N/c1c[n+](N2CCOCC2)no1,inactive,–
O=c1/c(=C\c2ccc(O)cc2)sc2n1C(c1ccccc1)C(c1ccccc1)=NN=2 (configuration not stated),1.58 µM (active),–
O=C(CCNc1cccc(Cl)c1)c1cccs1,3.98 µM (active),–
CC(C)(C)OC(=O)N1CCCC1C(=O)NCCc1ccccc1 (configuration not stated),6.31 µM (active),–
CC(C)[C@H](NC(=O)OC(C)(C)C)[C@@H](O)CC(=O)C(C)(C)C,–,-18.4% [at 11.4 µM]
C[C@@H]1NC(=O)C/C=C\[C@@H](C)[C@@H]2C=C[C@H](O)[C@@H](COC(=O)[C@H](C)NC(=O)C/C=C\[C@@H](C)[C@@H]3C=C[C@H](O)[C@@H](COC1=O)O3)O2,–,-11.5% [at 11.4 µM]
CC(Sc1nnc(Cc2cccs2)n1C1CCCCC1)C(N)=O (configuration not stated),39.8 µM (active),–
Cc1nc2c(C#N)c(C)[nH]n2c(=O)c1Cc1ccccc1,inactive,–
O=c1c(-c2cccs2)nc2cncnc2n1Cc1ccc(F)cc1,7.94 µM (active),–
COc1ccc2c(Cc3c4ccccc4cc4ccccc34)cncc2c1O,2.51 µM (active),–
C1CCC(C(C[C@@H]2CCCCN2)C2CCCCC2)CC1,–,-2.64% [at 25.6 µM]
Cc1cccc(C(=O)Nc2nnc(-c3ccc(C(C)(C)C)cc3)s2)c1,inactive,–
CC(Oc1ccc(Cl)cc1)c1ccnn1S(=O)(=O)c1ccccc1 (configuration not stated),0.501 µM (active),–
Cc1nn(CC(=O)NCc2ccccc2Cl)c(C)c1[N+](=O)[O-],15.8 µM (active),–
CC[C@H]1C(=O)OC[C@H]1Cc1cncn1C,inactive,–
CN(C)CCCN1c2ccccc2C(C)(C)c2ccccc21,–,1.8% [at 11.4 µM]
S=C1SCN(CCN2CCOCC2)CN1Cc1ccccc1,10 µM (active),–
Oc1cc(O)c2c(c1)O[C@H](c1ccc(O)c(O)c1)[C@H](O)C2,inactive,–
CN(C)CN1C(=O)S/C(=C2/C(=O)N(CN(C)C)c3ccccc32)C1=O,–,21.4% [at 11.4 µM]

SMILES,AC50,"activity, negative = inhibition"
CS(=O)(=O)c1nc(-c2ccccc2)cc(-c2ccccc2)c1C#N,0.794 µM (active),–
CCOC(=O)n1ccn(C)c1=S,inactive,–
CN1CCc2c(cc(O)c(O)c2Cl)[C@H](c2cccc(Cl)c2)C1,inactive,–
N#Cc1cc(-c2ccccc2)cnc1Sc1ccc(Cl)cc1,4.47 µM (active),–
COc1ccc(NS(=O)(=O)c2ccc(I)cc2)cc1N1CCN(C)CC1,inactive,–
O=C(CCCn1c(=S)[nH]c2ccc(Br)cc2c1=O)NCC1CCCO1 (configuration not stated),3.55 µM (active),–
COc1ccc(C2=NOC(C(=O)NCCN3CCOCC3)C2)cc1 (configuration not stated),inactive,–
c1csc(CNc2ncnc3ccc(-c4ccoc4)cc23)c1,6.31 µM (active),–
COc1ccc(-c2cc(C(F)F)nc(-n3nc(C)cc3C)n2)cc1,28.2 µM (active),–
N=c1sc2ccccc2n1CCS (tested in a mixture with another compound),1.58 µM (active),–
Cc1ccccc1NC(=O)Cn1cnc2c1c(=O)n(C)c(=O)n2C,inactive,–
O=C(CN1CCN(S(=O)(=O)c2ccccc2)CC1)NC(=O)NCc1ccccc1,inactive,–
CCCCCCCNS(=O)(=O)c1cccc2c(Cl)cccc12,0.126 µM (active),–
O=C(NC[C@@H](O)CO)c1c(I)c(C(=O)NC[C@@H](O)CO)c(I)c(N(CCO)C(=O)CO)c1I,inactive,–
Cc1ccc2nc(-c3ccc(NC(=O)c4ccc(N)cc4)c(S(=O)(=O)O)c3)sc2c1,–,0.214% [at 11.4 µM]
Cc1cccc(NC(=O)CCCN2C(=O)c3cccc4cccc(c34)C2=O)c1,14.1 µM (active),–
CCOc1ccccc1C1C(C(N)=O)=C(C)Nc2nc(-c3ccc(OC)cc3)nn21 (configuration not stated),10 µM (active),–
CN(C)CCNC(=O)C(C(=O)c1ccc(F)cc1)n1ccccc1=O (configuration not stated),inactive,–
COc1cccc(Nc2ncc3nc(C)c(=O)n(CCC#N)c3n2)c1,inactive,–
CCNC(=O)COC(=O)c1cc(-c2ccc(OC)cc2)nc2ccccc12,11.2 µM (active),–
CCC[C@H](Sc1nc(N)nc2nc[nH]c12)C(=O)O,–,25% [at 11.4 µM]
